Assay results as given in PMC4336329 (PLoS ONE, 2015).
In all, about 310,000 compounds went through this assay and about 14,000 (4.5%) showed an effect of 50% or more. The effect is printed as a negative number. The sample as a whole holds a higher share of strong results than the screen did.

Molecular target: human ether-à-go-go-related gene (hERG) potassium channel (human, UniProt Q12809)
Experiment: primary screen, population patch clamp on CHO cells stably expressing hERG; higher = less effect of the substance
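Note: peak tail current of the secondary pulse compared with the same well before compound.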

human ether-à-go-go-related gene (hERG) potassium channel, sequence (Q12809 whole entry, looked up): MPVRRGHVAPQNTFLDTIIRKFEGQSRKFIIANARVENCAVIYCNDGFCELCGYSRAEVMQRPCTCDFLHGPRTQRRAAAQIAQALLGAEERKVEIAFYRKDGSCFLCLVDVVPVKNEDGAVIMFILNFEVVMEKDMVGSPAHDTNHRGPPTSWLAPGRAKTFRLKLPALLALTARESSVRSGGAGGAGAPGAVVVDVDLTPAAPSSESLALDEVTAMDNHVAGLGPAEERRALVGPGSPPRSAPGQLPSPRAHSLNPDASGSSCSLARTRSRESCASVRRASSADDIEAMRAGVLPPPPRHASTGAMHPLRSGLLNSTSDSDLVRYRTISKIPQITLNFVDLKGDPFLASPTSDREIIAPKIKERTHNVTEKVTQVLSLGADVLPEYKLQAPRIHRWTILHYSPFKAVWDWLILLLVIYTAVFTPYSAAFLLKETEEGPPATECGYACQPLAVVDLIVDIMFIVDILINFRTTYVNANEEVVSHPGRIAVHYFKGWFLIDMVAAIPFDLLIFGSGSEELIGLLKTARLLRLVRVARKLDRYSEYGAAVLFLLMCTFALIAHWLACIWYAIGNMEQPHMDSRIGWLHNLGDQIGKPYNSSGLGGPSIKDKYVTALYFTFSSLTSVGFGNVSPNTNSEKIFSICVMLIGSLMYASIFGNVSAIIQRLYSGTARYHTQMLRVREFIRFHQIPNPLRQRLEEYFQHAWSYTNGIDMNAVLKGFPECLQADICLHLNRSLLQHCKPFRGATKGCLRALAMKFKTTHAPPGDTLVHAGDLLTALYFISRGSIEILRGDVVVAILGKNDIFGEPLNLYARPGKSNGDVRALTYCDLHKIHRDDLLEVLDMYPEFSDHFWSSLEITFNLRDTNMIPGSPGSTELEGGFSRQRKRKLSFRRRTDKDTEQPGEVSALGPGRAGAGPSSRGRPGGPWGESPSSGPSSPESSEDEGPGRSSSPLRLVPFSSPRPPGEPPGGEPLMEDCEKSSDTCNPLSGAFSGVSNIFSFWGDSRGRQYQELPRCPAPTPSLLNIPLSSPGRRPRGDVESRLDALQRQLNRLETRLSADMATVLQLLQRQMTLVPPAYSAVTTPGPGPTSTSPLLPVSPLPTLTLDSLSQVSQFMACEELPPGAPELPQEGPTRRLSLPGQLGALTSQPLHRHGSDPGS

First: CCCCC(CC)C(=O)Nc1cc(C(=O)NCc2ccc(C)cc2)ccc1N1CCC2(CC1)CC(c1cccc(Br)c1)=NO2 (centres unmarked)
Second: CCN(CC)CCNC(=O)c1ccc(NC(=O)C2CCN(c3ncnc4sc(C)c(C)c34)CC2)cc1
The “hERG current change (%, negative = inhibition) at 10uM” value of the first is higher: 17.6% for the first, -29.8% for the second.

First: CCOC(=O)C1=C(C)N=c2s/c(=C/c3cccc([N+](=O)[O-])c3O)c(=O)n2C1c1ccccc1 (centres unmarked)
Second: CCOC(=O)C1(CCc2ccccc2)CCN(Cc2c(O)cccc2OC)CC1
The “hERG current change (%, negative = inhibition) at 10uM” value of the first is higher: -20.4% for the first, -95.1% for the second.

Compared with `COc1ccc(CCC(=O)Nc2ncc(C)s2)cc1OC`, `COc1ccc(CCNCc2ccc(Br)cc2)cc1OC.O=C(O)C(=O)O` is lower in “hERG current change (%, negative = inhibition) at 10uM” value: 16.2% for the first, -62.9% for the second.

Compared with `Cc1ccc(S(=O)(=O)N2CCN(C(=O)COC(=O)CSc3cc(C)ccc3C)CC2)c(C)c1`, `COc1ccc(C)cc1S(=O)(=O)N1CCN(S(=O)(=O)c2cc(C)ccc2OC)CC1` is higher in “hERG current change (%, negative = inhibition) at 10uM” value: -6.13% for the first, -1.43% for the second.

Going from `COc1ccccc1C(=O)Nc1ccnn1C1CCN(C/C=C/c2ccccc2)CC1` to `COc1ccccc1C(=O)Nc1ccnn1C1CCN(C/C=C/c2ccc(F)cc2)CC1`, the “hERG current change (%, negative = inhibition) at 10uM” value rises from -78.9% to -76.6%.

First: COc1ccccc1C(=O)NC(CCSC)C(=O)N1CCC(Cc2ccccc2)CC1 (centres unmarked)
Second: COc1ccccc1C(=O)NC(CCSC)C(=O)N1CCN(C/C=C/c2ccccc2)CC1 (centres unmarked)
The “hERG current change (%, negative = inhibition) at 10uM” value of the first is higher: -23.1% for the first, -109% for the second.

Compared with `COCCC(=O)N1CCC(n2nccc2NC(=O)c2ccccc2C)CC1`, `COc1ccccc1C(=O)NC(CCSC)C(=O)N1CCN(C(C)=O)CC1` (centres unmarked) is lower in “hERG current change (%, negative = inhibition) at 10uM” value: 12.6% for the first, -0.345% for the second.

First: O=C(COc1ccccc1-c1ccccc1)NN=C1CCCC1
Second: NC(=O)N1N=C2/C(=C/c3ccccc3)CCCC2C1c1ccccc1 (centres unmarked)
The “hERG current change (%, negative = inhibition) at 10uM” value of the first is higher: -6.03% for the first, -17.1% for the second.

Compared with `COC(=O)c1cc(NC(=O)CN(c2ccc3c(c2)OCO3)S(C)(=O)=O)ccc1Cl`, `COc1ccc(CNCCc2ccc3c(c2)OCO3)cc1Br.O=C(O)C(=O)O` is lower in “hERG current change (%, negative = inhibition) at 10uM” value: -8.58% for the first, -50.5% for the second.

Compared with `CCN1CCN(Cc2ccc(NC(=O)c3cc(NC(=O)C(=O)c4c[nH]c5ccccc45)cc(OC)c3)cc2C(F)(F)F)CC1`, `COc1cc(OC)c(OC)cc1CN1CCN(C(=O)Cc2ccccc2)CC1.O=C(O)C(=O)O` is lower in “hERG current change (%, negative = inhibition) at 10uM” value: 8.1% for the first, 5.5% for the second.

First: O=C(CSc1nc2cc(Cl)c(Cl)cc2[nH]1)c1ccc2c(c1)OCO2
Second: COc1cc(Br)c(CNCCc2ccc3c(c2)OCO3)cc1OC
The “hERG current change (%, negative = inhibition) at 10uM” value of the first is higher: 7.8% for the first, -32% for the second.

Compared with `Cc1c(C(C)NC(=O)Nc2ccc(F)cc2F)cnn1C` (centres unmarked), `O=C(Nc1ccc(F)cc1F)C1CCN(c2ncnc3c2sc2cccc(F)c23)CC1` is lower in “hERG current change (%, negative = inhibition) at 10uM” value: 15.2% for the first, 3.98% for the second.

First: O=C(O)/C=C/c1ccc([N+](=O)[O-])o1
Second: COc1ccc(CNCc2ccc3c(c2)OCO3)cc1Br.O=C(O)C(=O)O
The “hERG current change (%, negative = inhibition) at 10uM” value of the first is higher: 22.2% for the first, -23.1% for the second.

First: Fc1ccccc1CSc1nnc(-c2ccccc2)o1
Second: N#Cc1cn(-c2ccccc2)nc1-c1ccccc1
The “hERG current change (%, negative = inhibition) at 10uM” value of the first is lower: -9.31% for the first, 0.313% for the second.

First: COP(=O)(OC)C(NS(=O)(=O)c1ccccc1)C(Cl)(Cl)Cl (centres unmarked)
Second: COc1ccccc1N(CC1CO1)S(=O)(=O)c1ccc(C)cc1 (centres unmarked)
The “hERG current change (%, negative = inhibition) at 10uM” value of the first is higher: 23.8% for the first, 18.9% for the second.

Going from `COc1ccc2nc(C)cc(Nc3ccccc3O)c2c1.Cl` to `COc1ccc(OC)c(Nc2cc(C)nc3ccccc23)c1`, the “hERG current change (%, negative = inhibition) at 10uM” value falls from -20.3% to -57.6%.

Compared with `CCOC(=O)c1nc(Nc2cc(Cl)ccc2OC)c2ccccc2n1`, `COc1ccc(Cl)cc1Nc1cc(C)nc2ccccc12` is lower in “hERG current change (%, negative = inhibition) at 10uM” value: 6.83% for the first, -73% for the second.

Compared with `COc1ccc(Cl)cc1Nc1nc(N)c2ccccc2n1.Cl`, `COc1ccc(OC)c(Nc2cc(C)c3ccccc3n2)c1` is lower in “hERG current change (%, negative = inhibition) at 10uM” value: 20.4% for the first, 2% for the second.

First: COc1ccc(OC)c(Nc2cc(-c3ccccc3)nc(N)n2)c1
Second: COc1ccc(OC)c(Nc2ncnc3ccccc23)c1.Cl
The “hERG current change (%, negative = inhibition) at 10uM” value of the first is lower: -55.9% for the first, -18.6% for the second.

First: COc1ccc(OC)c(Nc2nc(-c3ccccc3O)nc3ccccc23)c1
Second: COc1ccc(OC)c(Nc2cc(C)nc3ccc(C)cc23)c1
The “hERG current change (%, negative = inhibition) at 10uM” value of the first is higher: 18.7% for the first, -68.6% for the second.

Going from `COc1ccc(OC)c(Nc2ccc(Nc3cc(OC)ccc3OC)nn2)c1` to `COc1ccc(OC)c(CNCCc2ccc(OC)c(OC)c2)c1.O=C(O)C(=O)O`, the “hERG current change (%, negative = inhibition) at 10uM” value rises from -2.07% to 5.38%.

Going from `Cc1cccc(OC(C)C(=O)Nc2ccccc2C(=O)N2CCCCC2)c1` (centres unmarked) to `O=C(Nc1cccc(C(=O)N2CCCCCC2)c1)c1ccco1`, the “hERG current change (%, negative = inhibition) at 10uM” value falls from -0.472% to -14.5%.

Going from `CCCC1=Nc2cc(C(=O)NCc3ccco3)ccc2Sc2ccccc21` to `CCc1ccc2c(c1)C(c1cccs1)=NNC(c1cccnc1)=N2`, the “hERG current change (%, negative = inhibition) at 10uM” value falls from 1.84% to -48.6%.

First: CC(Cl)C(=O)Nc1cc(C(F)(F)F)ccc1N1CCOCC1 (centres unmarked)
Second: O=C(NCc1cccc(C(F)(F)F)c1)c1cccc(Cl)c1Cl
The “hERG current change (%, negative = inhibition) at 10uM” value of the first is lower: 2.38% for the first, 10.5% for the second.

Going from `Cc1cccc(NC(=O)Cc2c(F)cccc2Cl)n1` to `CC(=O)c1ccc(NS(=O)(=O)c2c(C)cc(C)cc2C)cc1`, the “hERG current change (%, negative = inhibition) at 10uM” value rises from 5.01% to 17.9%.

Compared with `CC1CCN(C(C)C(=O)Nc2cc(S(=O)(=O)N3CCCCC3)ccc2Cl)CC1` (centres unmarked), `Cc1nnc(NC(=O)c2cc(S(=O)(=O)N3CCCCC3)ccc2Cl)s1` is higher in “hERG current change (%, negative = inhibition) at 10uM” value: -18.3% for the first, 14.6% for the second.

Compared with `COc1ccc2c(c1)C(c1cccs1)=NNC(c1cccnc1)=N2`, `CCOc1ccc2c(c1)C(c1cccs1)=NNC(c1cccnc1)=N2` is lower in “hERG current change (%, negative = inhibition) at 10uM” value: 10.4% for the first, -65.4% for the second.

First: O=C(CCn1c(=S)oc2ccccc21)N1CCCCC1
Second: O=C(C1CCN(c2ncnc3c2sc2cccc(F)c23)CC1)N1CCCC1
The “hERG current change (%, negative = inhibition) at 10uM” value of the first is higher: -7.1% for the first, -19.7% for the second.

Compared with `COc1ccc(Br)cc1CNCCc1ccc2c(c1)OCO2`, `COc1cc(OC)c(OC)cc1CNCCc1ccc2c(c1)OCO2.O=C(O)C(=O)O` is higher in “hERG current change (%, negative = inhibition) at 10uM” value: -60.7% for the first, -8.77% for the second.

Going from `COc1ccc(CCNCc2cccc(C(F)(F)F)c2)cc1OC.O=C(O)C(=O)O` to `COc1cc(CNCCc2ccc3c(c2)OCO3)cc(OC)c1OC.O=C(O)C(=O)O`, the “hERG current change (%, negative = inhibition) at 10uM” value falls from 0.584% to -14.2%.

Going from `COC(=O)c1cc(CSc2ncnc3sccc23)oc1C` to `CCN(CC)CCCNC(=O)C1CCN(c2ncnc3c2sc2cccc(F)c23)CC1`, the “hERG current change (%, negative = inhibition) at 10uM” value falls from 16.6% to -50.2%.

Compared with `CCOC(=O)C1(CCc2ccccc2)CCN(Cc2cc(OC)c(OC)cc2OC)CC1`, `COc1ccc(C2C3=C(CC(C)(C)CC3=O)Nc3c2c(=O)[nH]c(=O)n3Cc2ccccc2)cc1OC` (centres unmarked) is higher in “hERG current change (%, negative = inhibition) at 10uM” value: -77.4% for the first, -3.11% for the second.

Going from `CCc1cc(Cn2nc(-c3ccccc3)cc2C(=O)O)on1` to `CC(=O)N1N=C2/C(=C/c3ccccc3)CCCC2C1c1ccccc1` (centres unmarked), the “hERG current change (%, negative = inhibition) at 10uM” value falls from -1.7% to -10.5%.

Going from `O=C(CNC(=O)c1cccs1)N/N=C/c1cccc(Cl)c1` to `COc1ccc(OC)c(NC(=O)C(=O)NNC(=O)c2cccs2)c1`, the “hERG current change (%, negative = inhibition) at 10uM” value rises from -5.74% to 10.9%.

First: O=C(NCCCO)C(=O)NCC(c1ccc2c(c1)OCO2)N1CCN(c2ccc(F)cc2)CC1 (centres unmarked)
Second: CCN(CC)CCCNC(=O)C1CCN(C(=O)c2cc3sccc3n2Cc2ccc(F)cc2)CC1
The “hERG current change (%, negative = inhibition) at 10uM” value of the first is lower: -41.4% for the first, -2.11% for the second.

Compared with `CC[N+](CC)(CCCCS(=O)(=O)[O-])CCNP1(=O)C=C(c2ccccc2)OC(c2ccccc2)=C1`, `N#CC[N+]1(CCCNP2(=O)C=C(c3ccccc3)OC(c3ccccc3)=C2)CCOCC1.[Cl-]` is lower in “hERG current change (%, negative = inhibition) at 10uM” value: 9.75% for the first, -63.5% for the second.

Compared with `O=C(C[N+]1(CC#Cc2ccccc2)CCOCC1)c1ccccc1.[Br-]`, `Cc1ncsc1C(=O)N1N=C2/C(=C/c3ccccc3)CCCC2C1c1ccccc1` (centres unmarked) is lower in “hERG current change (%, negative = inhibition) at 10uM” value: 35.8% for the first, -0.298% for the second.

Compared with `O=C(c1ccccn1)N1N=C2/C(=C/c3ccc(F)cc3)CCCC2C1c1ccc(F)cc1` (centres unmarked), `O=C(c1ccccn1)N1N=C2/C(=C/c3ccccc3)CCCC2C1c1ccccc1` (centres unmarked) is higher in “hERG current change (%, negative = inhibition) at 10uM” value: -54.3% for the first, -37.1% for the second.

Going from `O=C1CCC(C(=O)OCC(=O)N2N=C3/C(=C/c4ccccc4)CCCC3C2c2ccccc2)N1` (centres unmarked) to `CCOC(=O)Cc1csc(NC(=O)CCCN2C(=O)c3ccccc3C2=O)n1`, the “hERG current change (%, negative = inhibition) at 10uM” value rises from -70.3% to 12.2%.

Compared with `CCCCCOC(=O)C1=C(C)NC(=O)NC1c1ccc(N(C)C)cc1` (centres unmarked), `CCOC(=O)N1CCN(C(=O)C2CCN(c3ncnc4c3sc3cccc(F)c34)CC2)CC1` is lower in “hERG current change (%, negative = inhibition) at 10uM” value: 12.5% for the first, -59.9% for the second.

First: O=C(C1CCN(c2ncnc3c2sc2cccc(F)c23)CC1)N1CCOCC1
Second: O=C(NCCN1CCOCC1)C1CCN(c2ncnc3c2sc2cccc(F)c23)CC1
The “hERG current change (%, negative = inhibition) at 10uM” value of the first is lower: -27.8% for the first, -25.6% for the second.

First: CC1CC(C)CN(CCCNC(=O)C2CCN(c3ncnc4c3sc3cccc(F)c34)CC2)C1 (centres unmarked)
Second: O=C(NC1CC1)C1CCN(c2ncnc3c2sc2cccc(F)c23)CC1
The “hERG current change (%, negative = inhibition) at 10uM” value of the first is lower: -65.8% for the first, -52% for the second.

Compared with `COc1ccc(-c2noc(N3CCC(C(=O)NCCCN4CC(C)CC(C)C4)CC3)n2)cc1` (centres unmarked), `O=C(NC1CC1)C1CCN(c2nc3ccccc3s2)CC1` is higher in “hERG current change (%, negative = inhibition) at 10uM” value: -18.1% for the first, -5.63% for the second.
